High-throughput results as filed in PubChem.
Most compounds without a hit are left out; they make up all but 21% or so of the library.
NS1 function inh: blocks influenza NS1 protein function; AID 2326; Potency, µM (doses to about 46.1 µM), for the others: at the top dose activity, positive = more growth; 0.4% of 270,000 active; calls by dose curve; note: potency is the fitted concentration of half-maximal effect; actives are rising curves; nearly all actives have a fitted effect of over 50% in size
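A cell-based growth assay was used: compounds that relieve NS1-induced slow growth of budding yeast raise OD600. Assay medium was yeast nitrogen base with ammonium sulphate and -URA supplement, pH 6.0, with 2% galactose.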
Shiga inhibitor: inhibitors of Shiga toxin in Vero cells; Vero cells, Shiga toxin protein synthesis inhibition reporter; inhibition, % at 38.7 µM; 9.2% of 290,000 active; AID 2315; in the data active = inhibition mostly above about 28%, no sharp cut-off; inactive = mostly below about 43%; note: 0% is about no effect
Pf growth 96h: P. falciparum growth inhibition at 96 hours; 6.9% of 320,000 active; P. falciparum luciferase reporter growth, 96 h; AID 504834; Potency, µM (top dose mostly 28.7 µM), without a hit: top-dose activity change, negative = inhibition, most hits filed as inhibitors; note: potency is the fitted concentration of half-maximal effect; % is set by controls: 0 for no effect and ±100 for the full control effect
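Two parasite generations (96 h, 37 C, 5% CO2) of compound exposure in infected erythrocytes (0.05% parasitemia, 2% hematocrit). Luciferase-reporter P. falciparum; decreased luminescence indicates inhibited growth, aimed at apicoplast-acting delayed death.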
CHX counter: counter-screen hit for Shiga toxin inhibitors, cycloheximide; max response, %; AID 2314; cell reporter, cycloheximide protein synthesis inhibition counterscreen; 12% of 300,000 active; in the data active = max response mostly above about 13%, no sharp cut-off; inactive = mostly below about 14%; note: read at 38.3 µM for the half of the compounds with a filed dose; 0% is about no effect
Pf growth 48h: inhibits P. falciparum growth in the first generation, 48 h; P. falciparum luciferase growth in erythrocytes, 48 h; Potency, µM (titrated, usually from 28.7 µM), for inactives: at the highest dose activity change, negative = inhibition, usual class: inhibitors; 5.9% of 310,000 active; AID 504832; note: potency is the fitted concentration of half-maximal effect; % is set by controls: 0 for no effect and ±100 for the full control effect
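Growth was read as firefly luciferase luminescence after a 48 h, 37 C, 5% CO2 exposure of compounds to reporter-bearing P. falciparum cultures (0.1% parasitemia, 2% hematocrit final) in Albumax-supplemented RPMI 1640.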
SARS PLP yeast: blocks SARS-CoV papain-like protease in a yeast assay. S. cerevisiae expressing SARS-CoV PLpro, growth rescue. Potency, µM (series often up to 32.9 µM), for the others: at the highest dose activity, positive = growth rescue, usual class: activators. 0.19% of 330,000 active; calls by dose curve; note: potency is the fitted concentration of half-maximal effect; 0% is about no effect; nearly all actives have a fitted effect of over 55% in size
An asterisk follows results filed as active; i = inactive; ? = inconclusive; . = not tested or not shown. Unless noted, calls come from the whole dose curve; as a rule, active = well fitted inhibition curve with a large enough effect; inconclusive = small, poorly fitted or top-dose-only effect, or another doubt; inactive = no such curve, though single readings can be large or run the other way.

SMILES	NS1 function inh	Shiga inhibitor	Pf growth 96h	CHX counter	Pf growth 48h	SARS PLP yeast
CCCCSCCCNC(=O)Nc1ccc(C)c(C)c1	.	-6	-11%	15	?	-2%
COC(=O)C1=C(C)N(Cc2ccccc2)C(=NCCCCO)N[C@H]1c1ccccc1	-4%	-5	?	-1	41%	1%
CN(C)C(=O)CSc1nnc2sc3ccccc3n12	-2%	19	103%	-1	.	?
Cc1c(C(=O)Nc2ccc(OCc3ccccc3)cc2)cccc1[N+](=O)[O-]	12%	-4	-1%	8	-12%	2%
O=C(O)c1ccccc1/C=N/NC(=S)NCc1ccccc1	10%	20	2%	-1	-2%	0%
c1coc(-c2ccnc(-n3cccc3)n2)c1	.	19	110%	46*	i	-2%
CC(=O)c1c(C)[nH]c(C(=O)Nc2cccc3ccccc23)c1C	-9%	8	?	5	-25%	-5%
O=C(NCC1CC1)c1ccc2c3n(nc2c1)-c1ccccc1CO3	-73%	92*	121%	30*	146%	-9%
CCOC(=O)c1sc2nccc(N(C)C)c2c1N=CNOCc1ccccc1	-2%	21	?	16*	.	-14%
Cc1ccc(NC(=O)CN2CCc3ccccc3C2)cc1S(=O)(=O)N(C)C	-3%	-11	-10%	-2	-8%	-1%
COC(=O)C1=C(C)N=C2SC(C#N)=C(N)N2C1c1ccc(OCc2ccccc2)cc1 (stereo unspecified)	9%	-15	12µM*	-1	.	-12%
COc1ccc(-c2nc(N3CCN(S(=O)(=O)c4ccc(C)cc4)CC3)c3ccccc3n2)cc1	.	73	.	27*	.	.
C/C(=N\NC(=O)CN1CCOCC1)C(C)(C)C	-2%	-2	26%	1	11%	4%
C[C@@]12CCC=C[C@H]1[C@H](c1ccc(C(F)(F)F)cc1)N(Cc1ccccc1)C2=O	-56%	-3	10µM*	-4	?	-17%
CN(C(=O)COC(=O)c1n[nH]c(=O)c2ccccc12)c1ccccc1	.	.	5%	.	-4%	-6%
CCN(c1ccccc1)S(=O)(=O)c1ccc(C(=O)Nc2nnc(-c3ccco3)o2)cc1	.	-7	?	-5	?	2%
Cc1ccccc1Oc1ccc(NC(=O)C2CC=CCC2C(=O)O)cc1 (stereo unspecified)	1%	1	?	-2	-5%	0%
N#Cc1ccc(C(=O)OCC(=O)Nc2ccc(S(N)(=O)=O)cc2)cc1	7%	-9	5%	-1	2%	2%
CC(=O)c1cccc(N/C=C\C(=O)c2ccc(C)cc2)c1	-42%	65*	-43%	42*	296%	-4%
O=C(C[n+]1cc(-c2ccc(F)cc2)n2c1CCC2)N1c2ccccc2Sc2ccccc21	7%	54*	?	44*	13µM*	-24%
O=C1/C(=C/c2ccccc2[N+](=O)[O-])COc2ccccc21	-68%	155*	?	76*	?	-3%
CC/C(=N/NC(=O)c1ccc(Br)cc1)c1ccc(OCCN2CCOCC2)cc1	3%	52*	?	17	4%	6%
Cc1ccc(C(=O)CCC(=O)Nc2cc(C)ccn2)cc1	.	.	?	.	?	4%
COc1cccc(CN2C(=O)CCC2(C)C(=O)NC2CCCC2)c1 (stereo unspecified)	4%	-7	12%	-2	.	-4%
CCOc1ccccc1NC(=O)C1CCN(C(=O)c2cccs2)CC1	-7%	-8	17%	-5	7%	-1%
CCS(=O)(=O)N1CCC(C(=O)NCc2cccs2)CC1	-5%	-7	7.4µM*	-1	0%	1%
